Screens deposited in PubChem BioAssay by several laboratories.
Rows were chosen to be rich in hits. Some 27% of all compounds tested hit in one or more screens of this group.
CYP2C19 activ: increases human CYP2C19 enzyme activity | P33261 | recombinant CYP2C19, luciferin-H EGE luminescence; hits give high values; 0 = fully inhibited enzyme, 1 = untreated enzyme | activation factor at 5 µM | 96,000 tested, under 10 active | AID 1025;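 active = activation factor of at least 2 at 5 µM in the primary screen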
Cav3 T inh: inhibitors of human Cav3.2 T-type calcium channel; O95180; Cav3.2-expressing cells, Fluo-4 calcium fluorescence FDSS; hits give low values; B-score at 10 µM; 100,000 compounds, 4% hits; AID 449739;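 active = single-dose well whose peak fluorescence ratio is a statistical outlier from its plate by either plate-standardised score or position-corrected B-score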
CYP2C9 inh: inhibitors of human CYP2C9. P11712. CYP2C9 Supersomes, luciferin-H conversion, luminescence. inhibition, % at 5 µM. 96,000 compounds, 20% hits;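 active = blocking of liver enzyme CYP2C9 beyond about 50% at 5 µM, limit read from the data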
Target sequence (P11712 whole entry, looked up): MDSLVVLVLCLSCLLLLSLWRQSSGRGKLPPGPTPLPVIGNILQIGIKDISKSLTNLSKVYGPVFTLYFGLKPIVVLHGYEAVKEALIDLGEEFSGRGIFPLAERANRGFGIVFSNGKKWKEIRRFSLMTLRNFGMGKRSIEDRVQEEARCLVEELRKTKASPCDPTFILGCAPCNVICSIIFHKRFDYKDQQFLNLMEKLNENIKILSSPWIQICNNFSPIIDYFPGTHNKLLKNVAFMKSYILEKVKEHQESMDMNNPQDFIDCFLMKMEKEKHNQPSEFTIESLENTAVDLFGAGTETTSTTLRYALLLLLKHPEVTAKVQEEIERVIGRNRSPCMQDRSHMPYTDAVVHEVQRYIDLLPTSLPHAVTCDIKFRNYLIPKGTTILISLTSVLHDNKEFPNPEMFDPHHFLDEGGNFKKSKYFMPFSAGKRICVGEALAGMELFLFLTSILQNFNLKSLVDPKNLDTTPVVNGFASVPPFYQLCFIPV
CYP2C19 inh: blocks human cytochrome P450 2C19 | P33261 | inhibition, % at 5 µM | 96,000 compounds, 21% hits | CYP2C19 Supersomes, luciferin-H EGE luminescence, 30 min;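 active = CYP2C19 inhibition above a set limit at 5 µM in the primary screen, cut at about 50% in these data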
CYP2C9 act: CYP2C9 (human) activation | P11712 | recombinant CYP2C9, luciferin-H conversion, luminescence; hits give high values; factor 1 = untreated enzyme, 0 = blocked | activation factor at 5 µM | 96,000 compounds, 1.4% hits;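 active = activation factor of 2 or more for CYP2C9 at a 5 µM dose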
Hits are given with their value; - = inactive; . = no result shown.

SMILES	CYP2C19 activ	Cav3 T inh	CYP2C9 inh	CYP2C19 inh	CYP2C9 act
O=C(COc1ccccc1)NCc1ccccc1	-	-	-	74	-
Cc1ccc(NC(=O)c2cc3nc(C)cc(C)n3n2)cc1	-	-	-	-	-
COc1cccc(-n2c(SCC(N)=O)nnc2-c2c[nH]c3ccccc23)c1	-	-	-	89	-
Cc1cccc(N2CCN(C(=O)Cn3cnc4c3c(=O)n(C)c(=O)n4C)CC2)c1C	.	-	.	.	.
COCCn1c(SCC(=O)NCc2ccc3c(c2)OCO3)nnc1-c1c[nH]c2ccccc12	-	-	69	59	-
O=C(O)c1ccccc1C(=O)NCC(O)COCC1CC=CCC1 (configuration not stated)	-	-	-	92	-
CCSc1nnc(NC(=O)c2cc(C)nc3ccccc23)s1	-	-	-	-	-
Cc1cc(C)cc(OCc2nnc(SCC(=O)OC(C)C)o2)c1	-	-	-	60	-
CCCCn1ccc(=O)c2c(C(F)(F)F)nccc21	-	-	-	-	-
Cc1oc2ccc(OCC(N)=O)cc2c1C(=O)OC(C)C	-	-	-	-	-
Cc1csc(SCC(=O)Nc2ncc(Cl)c(C)c2Cl)n1	-	-	-	-	-
COc1ccc(CN2CCN(C(=O)c3cccs3)CC2)cc1	-	-	-	57.8	-
CCc1c(C)n2nc(C)cc2[nH]c1=O	-	-	-	-	-
c1ccc2sc(N3CCN(Cc4nnnn4CC4CCCO4)CC3)nc2c1 (configuration not stated)	-	-	-	-	-
COc1ccc2cc(CN(C(=O)Nc3ccccc3OC)C3CCCC3)c(=O)[nH]c2c1	-	-	51	-	-
CCOC(=O)c1c(C)c(C(=O)NCCCOC(C)C)c(C)n1C	-	-	-	-	-
CC1(C)CC(=O)c2c(noc2-c2ccccc2)C1	-	-	-	-	-
CCN(CCCNC(=O)CN(C)S(=O)(=O)c1ccc2c(c1)CCC(=O)N2)c1cccc(C)c1	-	-	63.6	-	-
O=S(=O)(Nc1ccc2c(c1)OCCO2)c1ccc(Br)s1	-	-	96.2	98.5	-
Cn1cccc1Cc1nnc(SCC(=O)N2CCCc3ccccc32)n1-c1ccc(F)cc1	-	-7.9	-	-	-
N#CC1=C(N)N(c2ccccc2Sc2ccccc2)C(=O)C1	-	-	-	-	-
CCn1c(COc2ccccc2C)nnc1SCC(=O)Nc1ccc2c(c1)OCCO2	-	-	-	-	-
CC1=C(C(N)=O)C(c2ccc(Cl)cc2Cl)n2ncnc2N1 (configuration not stated)	-	-	-	51	-
CC#CCCCC(=O)Nc1ccccc1C(=O)O	-	-	-	-	-
Cc1ccc(C(=O)N/C(=C\c2cccs2)C(=O)NCc2ccncc2)cc1	-	-	-	-	-
SMILES	CYP2C19 activ	Cav3 T inh	CYP2C9 inh	CYP2C19 inh	CYP2C9 act
CCNC(=O)NC(=O)CSc1cccc(C(F)(F)F)c1	-	-	-	77	-
O=C(c1cc(-c2ccncc2)nc2ccc(Br)cc12)N1CCN(c2ccccn2)CC1	-	-	98	79	-
COc1ccc(CCNc2cc(-c3ccccc3)nc3ncnn23)cc1	-	.	56	-	-
CCC(C)NC(=O)Cn1cnc2sc(C)cc2c1=O (configuration not stated)	-	-	-	-	-
C[C@@H]1C=C(C(=O)O)O[C@H](OCc2ccc(CO)cc2)C1	.	-	.	.	.
O=C(Cn1cnc2ccccc2c1=O)NCCC(=O)N1CCN(c2ccccc2)CC1	-	-	-	-	-
COC(=O)CCCC[C@@H]1SC[C@@H](NC(=O)OC)[C@@H]1NC(=O)OC	.	-	.	.	.
CN(C)c1nc(-c2ccccc2)c2cnn(Cc3ccccc3)c2n1	-	-	-	67	-
O=C(c1ccccn1)N(Cc1ccco1)C1(C(=O)NC2CCCCC2)CCCCC1	-	-	-	-	-
CC(CCc1ccccc1)NC(=O)c1cncc(Br)c1 (configuration not stated)	-	-	-	-	-
COc1ccc(-c2oc3ccc(N4CCOCC4)cc3c2C#CC2(O)CCCCC2)cc1	.	-	.	.	.
Cc1ccc(OCc2nnc(SCC(=O)c3cccc([N+](=O)[O-])c3)n2C)cc1	-	-	-	-	-
CCN1C(=O)N[C@H](c2ccccc2)C(C(C)=O)=C1C	.	-	.	.	.
CCc1c(C)nc2ncnn2c1Nc1ccc(C)c(C)c1	.	-	.	.	.
COc1cccc(-n2c(C)nn(C)c2=O)c1	-	-	-	-	-
COc1cccc(OCC(=O)N(Cc2nc(-c3ccc(Cl)cc3)no2)C(C)C)c1	-	-	87	88	-
COc1cccc(-c2csc(N3CCN(C(=O)NC45CC6CC(CC(C6)C4)C5)CC3)n2)c1	.	-3.31	.	.	.
COC(=O)c1ccc(CNC(=O)CNc2cc(C(F)(F)F)ccc2N2CCOCC2)cc1	-	-	95	-	-
FCCCOc1ccc(-c2nccc(-c3ccc(F)cc3)n2)cc1	-	.	81	54	-
CC(C)(C)c1ccc(CN2C3=NCCCN3c3ccccc32)cc1	.	-6.3	.	.	.
COc1cccc(C(=O)CN(C(=O)c2ccc(Cl)c(Cl)c2)N2C(=O)C3CCCCC3C2=O)c1 (configuration not stated)	-	-	-	-	-
CCN(CC)S(=O)(=O)c1ccc2oc(C(=O)N3CCOCC3)c(C)c2c1	-	-	-	-	-
O=c1c2cnn(-c3ccc(F)cc3)c2ncn1Cc1ccc(F)cc1	.	-	.	.	.
CCOC(=O)COc1c(OC)cc(Cl)cc1C1NC(=O)NC(C)=C1C(C)=O (configuration not stated)	-	-	70	65	-
N#CCCn1nc(-c2ccccc2)cc1Nc1ccccc1NC(=O)c1cccs1	-	-	96	97	-
Cc1cc(NC(=O)CN2CCN(c3ncccn3)CC2)no1	-	-	-	-	-
CN1C(=O)S/C(=C/c2cccnc2)C1=O	-	-	-	-	-
O=C(NCc1ccc(Cl)cc1)c1ccccc1Oc1ccccc1	-	-	54	-	-
COc1[nH]c(/N=C/c2ccccc2)c(C#N)c1C#N	-	-5.92	74.7	-	-
CC(=O)c1ncnn1CC(=O)c1ccc(Cl)cc1Cl	-	-	-	61	-
